Laboratory results from PMC4552634, “A New Set of Chemical Starting Points with Plasmodium falciparum Transmission-Blocking Potential for Antimalarial Drug Discovery” (PLoS ONE, 2015).
Where two headings read alike, the source gives them in different places. Among all 13,000 compounds or so, about 3,200 (25%) showed an effect of 50% or more. The list shows a part of the results.

Tested on: P. falciparum stage V gametocytes
Parameters: BacTiter-Glo ATP luminescence viability of purified stage V gametocytes in 384-well plates, per cent inhibition versus DMSO
Details: 48 h, 5 µM, inhibitor

| Compound | % Inhibition [%] | % Inhibition (% Inhibition) [%] |
| --- | --- | --- |
| CCCCNCc1cc(Cl)c2ccccc2c1O [TCMDC-137599] | 77.6 | – |
| NC(=O)c1cccc(C(=O)Nc2cccc(-c3cccc(-c4nc5ccccc5[nH]4)c3)c2)c1 [TCMDC-132194] | 0.2723 | – |
| Cc1cccc(-c2cccc3c(NC(=O)N4CCc5cc6nccc(N7CCN8CCC[C@H]8C7)c6cc54)cccc23)n1 [TCMDC-140053] | -32.82 | – |
| O=C(NCCCCCN1CCC(c2c[nH]c3ccccc23)CC1)c1ccc(-c2ccccc2)nc1 [TCMDC-139157] | -73.03 | – |
| COc1cccc(/C=C/C(=O)NC2CCC(CN3CCC(c4c[nH]c5ccccc45)CC3)CC2)c1 (stereo not drawn) [TCMDC-139718] | – | 98.17 |
| COc1ccc2c(-c3ccccc3)noc2c1 [TCMDC-123782] | 15.72 | – |
| Nc1nc(N)c2c(ccc3c2ncn3Cc2ccccc2)n1 [TCMDC-137749] | 33.84 | – |
| c1ccc(CCNCc2ccc(-c3ccc(CNC4CCN(Cc5ccccc5)CC4)cc3)nc2)cc1 [TCMDC-141649] | 82.96 | – |
| COc1cccc(/C=C/C(=O)NC2CCC(CN3CCC(c4c[nH]c5ccccc45)CC3)CC2)c1 (stereo not drawn) [TCMDC-139703] | – | 100.1 |
| COc1ccc(N2CCN(C(CNC(=O)C3CCCCC3)c3ccc4c(c3)OCO4)CC2)cc1 (stereo not drawn) [TCMDC-124312] | 30.25 | – |
| COc1cc(/C=C/C(=O)NC2CCC(CN3CCC(c4c[nH]c5ccccc45)CC3)CC2)ccc1O (stereo not drawn) [TCMDC-139756] | – | -29.87 |
| COc1ccc(C=CC(=O)NC2CCC(CN3CCC(c4c[nH]c5ccccc45)CC3)CC2)cc1 (stereo not drawn) [TCMDC-139933] | – | 46.2 |
| O=C(/C=C/c1ccc(F)cc1)NC1CCC(CCN2CCc3ccccc3CC2)CC1 (stereo not drawn) [TCMDC-139451] | -36.35 | – |
| O=c1cc(NCC2(CNCc3cn(Cc4ccccc4)c4ccccc34)CCCCC2)[nH]c2ccccc12 [TCMDC-140540] | -59.9 | – |
| CCc1c(C)nc(-n2nc(C)cc2NC(=O)C2c3ccccc3Oc3ccccc32)[nH]c1=O [TCMDC-124932] | -24.15 | – |
| Nc1nc(N)c2c3c(ccc2n1)CCC3 [TCMDC-137720] | -10.07 | – |
| CC(Cl)=CCc1c(C)[nH]c2c(ccc3ccccc32)c1=O [TCMDC-124085] | 30.93 | – |
| O=C(Nc1cccc(F)c1)NC1CCN(CCCCCNC(=O)C2CC2c2ccc(Cl)c(Cl)c2)CC1 (stereo not drawn) [TCMDC-136248] | 79.62 | – |
| O=C(NCc1cccc(F)c1)Nc1cccc(-c2ccc(-c3nc4ccc(F)cc4[nH]3)cc2)c1 [TCMDC-133293] | 6.951 | – |
| Cc1cc(N[C@@H](CC(C)C)C(=O)Nc2ccccc2)nc(NCCc2ccccc2)n1 [TCMDC-134780] | 99.12 | – |
| CCc1cn2c3c(cc(C(=O)N[C@@H](Cc4ccccc4)[C@H](O)CNC4CCCCC4)cc13)N(CC)S(=O)(=O)CC2 [TCMDC-135572] | 99.29 | – |
| O=c1cc(NCCCCNCc2ccc(Br)c(Br)c2)[nH]c2ccccc12 [TCMDC-139308] | -72.79 | – |
| Cc1cccc2[nH]c(-c3ccc(-c4cccc(NC(=O)Nc5ccc6c(c5)OCO6)c4)cc3)nc12 [TCMDC-133166] | -1.928 | – |

| Compound | % Inhibition [%] | % Inhibition (% Inhibition) [%] |
| --- | --- | --- |
| O=C(/C=C/c1cccc2ccccc12)NC1CCC(CN2CCC(c3c[nH]c4ccccc34)CC2)CC1 (stereo not drawn) [TCMDC-139721] | – | -23.68 |
| N#CCOc1c(C2CCN(CCCCNC(=O)c3ccc(-c4ccc(C(F)(F)F)cc4)cc3)CC2)ccc2c1CCCC2 [TCMDC-138769] | 92.11 | – |
| Cn1cncc1-c1ccc2ncnc(Nc3ccc4c(cnn4Cc4ccccc4)c3)c2c1 [TCMDC-137781] | -8.163 | – |
| CCCCN(CCCC)CCCN(CCCN(CCCC)CCCC)c1cc(C)nc(Nc2ccc(Cl)cc2)n1 [TCMDC-137487] | 97.2 | – |
| COc1cccc(CNC(=O)c2cc(CNCc3ccccc3)ccc2-c2cccc(CNCc3ccc(-c4ccccc4)cc3)c2)c1 [TCMDC-139616] | 14.44 | – |
| CN(C)c1ccc(CN2CCCC(CNC(=O)c3ccc(-c4cccc(C(F)(F)F)c4)s3)C2)cc1 (stereo not drawn) [TCMDC-134324] | 98.4 | – |
| Cc1ccc(CNC(=O)[C@H](CC(C)C)Nc2cc(C)nc(NCc3ccccc3C)n2)cc1 [TCMDC-134910] | -39.78 | – |
| Nc1ccc2[nH]cc(C3CCN(CC4CCN(C(=O)/C=C/c5ccc(Cl)c(Cl)c5)CC4)CC3)c2n1 [TCMDC-140061] | 100.1 | – |
| CC[C@H]1CN2CC[C@H]1C[C@H]2[C@H](O)c1cc(N2CCCC(CO)C2)nc2ccc(OC)cc12 (stereo partly drawn) [TCMDC-141417] | -19.77 | – |
| O=C(NCc1ccc(Cl)c(Cl)c1)[C@H]1CNCCN1C(=O)c1ccccc1 [TCMDC-141240] | 16.71 | – |
| Cc1ccc(OC2CCN(c3ccc(C(=O)NC4CC4)cn3)CC2)cc1 [TCMDC-134059] | 7.555 | – |
| CCCC1CCNC(C(O)c2ccnc3ccc(OC)cc23)C1 (stereo not drawn) [TCMDC-138276] | 11.37 | – |
| O=C(/C=C/c1cccc2ccccc12)NC1CCC(CN2CCC(c3c[nH]c4ccccc34)CC2)CC1 (stereo not drawn) [TCMDC-139706] | – | -11.81 |
| CC(C)[C@H](NC(=O)c1ccc(O)c(-c2cccc(C(F)(F)F)c2)c1)C(=O)NCCN1CCCCC1 [TCMDC-140815] | 44.47 | – |
| CN(CCC(CCN1CCC(c2c[nH]c3ccccc23)CC1)c1ccccc1)C(=O)Nc1ccc(Cl)c(Cl)c1 (stereo not drawn) [TCMDC-139625] | -72.07 | – |
| O=C(NCCCCN1CCC(c2ccc3c(c2O)CCCC3)CC1)c1ccc(NC(=O)c2ccc(Cl)cc2)cc1 [TCMDC-138645] | 88.57 | – |
| COc1ccc(CCON2C(N)=NC(N)=NC2(C)C)cc1OC [TCMDC-131738] | -1.929 | – |
| OCCN1CCN(C(=S)NC2CCCCC2)CC1 [TCMDC-123848] | -10.92 | – |
| COc1ccccc1/C=C/C(=O)NCCC1CCN(CCCCCNC(=O)/C=C/c2ccc(Cl)c(Cl)c2)CC1 [TCMDC-139999] | 48.92 | – |
| CNCCCn1c(N(C)C)nc2cc(-n3cnc4cc(-c5ccc(Cl)cc5)sc4c3=O)ccc21 [TCMDC-138914] | 43.83 | – |
| c1ccc(CCNCc2cccc(-c3ccccc3CNCc3ccc4c(c3)OCO4)c2)nc1 [TCMDC-140068] | 70.81 | – |
| COCCCNC(=O)c1ccc(O)c(-c2cc(Cl)cc(Cl)c2)c1 [TCMDC-140158] | -17.86 | – |
| COc1ccc(C(C(=O)NC2CCN(C[C@H](O)c3ccnc4ccc(OC)cc34)CC2)N2CCN(c3ccc(Cl)c(Cl)c3)CC2)cc1 (stereo partly drawn) [TCMDC-141101] | 14.7 | – |

| Compound | % Inhibition [%] | % Inhibition (% Inhibition) [%] |
| --- | --- | --- |
| c1cc(CN2CCC(CCN3CCCCC3)CC2)cc(-c2cccc(-c3nc4ccccc4[nH]3)c2)c1 [TCMDC-133920] | 106.4 | – |
| NS(=O)(=O)c1ccc(CNc2ccc3ncc(-c4ccc(Cl)cc4)n3n2)cc1 [TCMDC-136686] | 45.42 | – |
| Cc1cccc2[nH]c(-c3cccc(-c4cccc(NC(=O)Nc5cccc(C#N)c5)c4)c3)nc12 [TCMDC-133194] | -35.1 | – |
| CC(C)c1cc2c(ccc3nc(N)nc(N)c32)[nH]1 [TCMDC-137847] | 19.02 | – |
| CC(=O)Nc1ccc(S(=O)(=O)N(Cc2cccc(Oc3ccccc3)c2)C2CCN(C/C=C(\C)CCC=C(C)C)CC2)cc1 [TCMDC-139619] | 47.01 | – |
| CCC[C@@H](/C=N/N(C)C(=O)OC(C)(C)C)NC(=O)[C@H](CC(C)C)NC(=O)c1cc2cccc(OC)c2o1 [TCMDC-136059] | -6.333 | – |
| COc1ccc(C=CC(=O)NC2CCC(CN3CCC(c4c[nH]c5ccccc45)CC3)CC2)cc1 (stereo not drawn) [TCMDC-139949] | – | 103.1 |
| CCN(CC)c1ccc2nc(N)nc(N)c2c1 [TCMDC-137860] | -57.34 | – |
| Cn1c(Nc2cc(C(C)(C)C)on2)nc2cc(Nc3ccnc(Nc4ccc(CS(C)(=O)=O)cc4)n3)ccc21 [TCMDC-141890] | 82.06 | – |
| CC[C@H]1CN2CC[C@@H]1C[C@H]2[C@H](O)c1cc(N2CCOCC2)nc2ccc(OC)cc12 [TCMDC-141416] | -92.7 | – |
| COc1ccc2nccc([C@@H](O)CN3CCC(NC(=O)C(c4cc5ccccc5o4)N4CCN(c5ccccc5)CC4)CC3)c2c1 (stereo partly drawn) [TCMDC-140989] | 28.59 | – |
| CCCCN(CCCC)CCNC(=O)c1cccc(NC(=O)N2CCc3cc(SC)c(C(F)(F)F)cc32)c1 [TCMDC-139012] | -13.47 | – |
| N=c1n(CCN2CCCCC2)c2ccccc2n1CC(=O)c1cccc([N+](=O)[O-])c1 [TCMDC-123516] | -26.88 | – |
| Fc1cc(CN2CCCC2)ccc1OCCCN1CCN(c2cccc(Cl)c2Cl)CC1 [TCMDC-137001] | 7.626 | – |
| Nc1c2c(nc3ccc(NC(=O)CCCc4ccccc4)cc13)CCCC2 [TCMDC-139057] | 98.45 | – |
| Oc1cccc(Nc2ccnc3cc(-c4nccs4)ccc23)c1 [TCMDC-138297] | -47.13 | – |
| CS(=O)(=O)Nc1ccc2[nH]cc(C3CCN(CC(O)C4CCN(C(=O)/C=C/c5ccc(Cl)c(Cl)c5)CC4)CC3)c2c1 (stereo not drawn) [TCMDC-134176] | 30.58 | – |
| CC(C)CC1c2[nH]c3ccccc3c2CCN1C(=O)CCc1ccccc1 (stereo not drawn) [TCMDC-123996] | -45.79 | – |
| COc1cc(/C=C/C(=O)NC2CCC(CN3CCC(c4c[nH]c5ccccc45)CC3)CC2)ccc1O (stereo not drawn) [TCMDC-139766] | – | -65.69 |
| CC[C@H]1CN2CC[C@H]1C[C@H]2[C@H](O)c1cc(-c2ccc(F)cc2C)nc2ccc(OC)cc12 [TCMDC-141197] | 26.99 | – |
| Cc1cccc2[nH]c(-c3ccc(-c4cccc(NC(=O)c5ccncc5)c4)cc3)nc12 [TCMDC-136958] | 22.27 | – |
| O=C(NCCCN1CCCC1=O)c1cnc(N2CCC(Oc3ccccc3)CC2)c(Cl)c1 [TCMDC-134054] | 50.82 | – |
| COc1ccc2c(c1)C(C)(CCCN(C)C)C(=O)N2C (stereo not drawn) [TCMDC-138945] | 13.31 | – |
